Drawing on paper PMC7862700, “An all-to-all approach to the identification of sequence-specific readers for epigenetic DNA modifications on cytosine”, this text covers binding signal for eight sequences.

Assay in all cases: DAPPL (digital affinity profiling via proximity ligation, sequencing); 10 mM Tris-HCl pH 7.5, 50 mM NaCl, 1 mM DTT, 4% glycerol, room temperature, 30 min; GST-TFs on glutathione beads, 16-mer random dsDNA library, 0.1% formaldehyde crosslink after washing; high values mean tight binding
Holding throughout (settings): protein: recombinant; tags: N-terminal GST; dsDNA, one strand shown

In one assay the target is T1, FLI1 (Homo sapiens, UniProt Q01543 1-452).
T1 sequence: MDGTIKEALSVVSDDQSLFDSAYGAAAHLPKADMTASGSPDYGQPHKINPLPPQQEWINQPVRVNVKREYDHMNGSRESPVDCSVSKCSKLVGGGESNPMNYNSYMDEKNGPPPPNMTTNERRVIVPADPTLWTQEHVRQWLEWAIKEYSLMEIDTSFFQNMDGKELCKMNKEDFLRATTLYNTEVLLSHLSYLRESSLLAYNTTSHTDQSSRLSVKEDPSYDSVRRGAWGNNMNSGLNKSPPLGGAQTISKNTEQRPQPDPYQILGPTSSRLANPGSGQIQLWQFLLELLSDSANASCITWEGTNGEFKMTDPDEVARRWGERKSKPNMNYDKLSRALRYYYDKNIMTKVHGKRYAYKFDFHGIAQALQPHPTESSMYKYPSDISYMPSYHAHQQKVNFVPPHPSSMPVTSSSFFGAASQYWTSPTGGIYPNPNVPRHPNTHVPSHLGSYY
Summed up:
(§1)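 Yeast served to express human transcription factors as GST fusions, which were then captured on glutathione beads and labelled with DNA barcodes. Pooled with a tag-only sample, they were incubated with 200 nmole of a 16-mer random double-stranded DNA library for 30 min at room temperature in Tris/NaCl/DTT/glycerol buffer, washed, crosslinked with 0.1% formaldehyde, ligated by proximity, amplified by PCR and sequenced. Dividing each hexamer's read frequency for a factor by its frequency for the tag-only sample gives the binding signal.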

A further assay concerns the target T2, ELK1 (Homo sapiens, UniProt P19419 1-428).
T2 sequence: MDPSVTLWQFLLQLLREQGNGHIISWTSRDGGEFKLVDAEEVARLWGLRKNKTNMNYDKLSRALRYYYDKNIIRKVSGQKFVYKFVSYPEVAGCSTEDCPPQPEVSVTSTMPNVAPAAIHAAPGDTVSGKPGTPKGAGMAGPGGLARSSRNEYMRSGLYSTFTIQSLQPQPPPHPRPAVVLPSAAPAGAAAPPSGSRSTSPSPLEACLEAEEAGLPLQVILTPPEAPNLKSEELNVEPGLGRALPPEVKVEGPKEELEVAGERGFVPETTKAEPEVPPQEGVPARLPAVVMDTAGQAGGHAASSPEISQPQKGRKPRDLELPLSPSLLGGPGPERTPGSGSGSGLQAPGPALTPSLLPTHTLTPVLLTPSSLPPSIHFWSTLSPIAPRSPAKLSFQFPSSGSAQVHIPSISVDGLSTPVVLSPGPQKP
The procedure, abridged:
as §1

The next assay has as its target T3, GABPA (Homo sapiens, UniProt Q06546 1-454).
T3 sequence: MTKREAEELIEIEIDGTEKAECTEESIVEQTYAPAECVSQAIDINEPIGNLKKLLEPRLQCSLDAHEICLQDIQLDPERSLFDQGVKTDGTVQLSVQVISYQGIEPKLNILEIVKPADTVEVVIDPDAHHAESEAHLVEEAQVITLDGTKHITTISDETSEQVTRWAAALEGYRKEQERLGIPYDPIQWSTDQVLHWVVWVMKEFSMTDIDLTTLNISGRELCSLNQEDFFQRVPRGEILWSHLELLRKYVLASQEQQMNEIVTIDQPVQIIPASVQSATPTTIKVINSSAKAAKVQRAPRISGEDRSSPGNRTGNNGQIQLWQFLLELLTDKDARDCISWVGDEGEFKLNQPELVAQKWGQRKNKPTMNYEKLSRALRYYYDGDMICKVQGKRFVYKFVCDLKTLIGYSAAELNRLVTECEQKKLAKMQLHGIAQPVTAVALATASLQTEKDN
Summed up: as §1

The target in another assay is T4, ERG (Homo sapiens, UniProt P11308 1-479).
T4 sequence: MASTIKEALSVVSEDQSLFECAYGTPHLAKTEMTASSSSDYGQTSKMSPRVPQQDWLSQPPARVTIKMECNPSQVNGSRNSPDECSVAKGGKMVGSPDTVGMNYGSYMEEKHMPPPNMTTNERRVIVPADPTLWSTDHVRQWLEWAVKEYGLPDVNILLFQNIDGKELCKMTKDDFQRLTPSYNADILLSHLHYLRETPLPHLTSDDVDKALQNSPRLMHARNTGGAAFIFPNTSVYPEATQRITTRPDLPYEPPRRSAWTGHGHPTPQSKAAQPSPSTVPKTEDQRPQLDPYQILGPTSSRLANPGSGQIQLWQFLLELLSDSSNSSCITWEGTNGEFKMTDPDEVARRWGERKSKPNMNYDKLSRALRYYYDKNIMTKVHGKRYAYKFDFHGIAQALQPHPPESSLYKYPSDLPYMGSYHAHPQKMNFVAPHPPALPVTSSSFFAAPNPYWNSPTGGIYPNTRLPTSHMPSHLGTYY
Summed up:
as §1

Another assay concerns the target ELF1 (Homo sapiens, UniProt P32519 1-619). Summed up:
as §1

The target in a further assay is T5, EHF (Homo sapiens, UniProt Q9NZC4 1-300).
T5 sequence: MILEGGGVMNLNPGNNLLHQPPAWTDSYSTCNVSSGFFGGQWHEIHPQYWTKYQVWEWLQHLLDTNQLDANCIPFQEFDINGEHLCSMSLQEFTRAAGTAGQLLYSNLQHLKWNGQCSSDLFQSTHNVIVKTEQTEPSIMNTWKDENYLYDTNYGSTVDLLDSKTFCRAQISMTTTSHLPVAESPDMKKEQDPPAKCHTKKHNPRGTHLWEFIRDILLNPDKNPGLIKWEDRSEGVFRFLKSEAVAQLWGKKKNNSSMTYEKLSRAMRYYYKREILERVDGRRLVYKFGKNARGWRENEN
Summed up:
as §1

Another assay addresses SPI1 (Homo sapiens, UniProt P17947 1-270). Summed up:
as §1

The next assay concerns the target SPIB (Homo sapiens, UniProt Q01892 1-262). The procedure, abridged:
as §1

The next assay concerns the target T6, ELK3 (Homo sapiens, UniProt P41970 1-407).
T6 sequence: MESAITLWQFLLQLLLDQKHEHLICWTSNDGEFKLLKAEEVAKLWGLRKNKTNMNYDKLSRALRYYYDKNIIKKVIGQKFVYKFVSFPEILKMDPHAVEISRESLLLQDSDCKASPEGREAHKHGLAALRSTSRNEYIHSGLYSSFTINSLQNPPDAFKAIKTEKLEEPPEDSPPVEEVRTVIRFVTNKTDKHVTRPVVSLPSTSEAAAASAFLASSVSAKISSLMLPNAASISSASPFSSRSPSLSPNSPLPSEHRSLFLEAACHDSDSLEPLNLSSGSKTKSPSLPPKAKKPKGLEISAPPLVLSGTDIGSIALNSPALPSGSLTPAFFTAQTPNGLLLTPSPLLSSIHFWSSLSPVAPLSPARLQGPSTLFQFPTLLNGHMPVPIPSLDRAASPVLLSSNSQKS
The procedure, abridged:
as §1

Sequence of ELF1 (P32519 whole entry): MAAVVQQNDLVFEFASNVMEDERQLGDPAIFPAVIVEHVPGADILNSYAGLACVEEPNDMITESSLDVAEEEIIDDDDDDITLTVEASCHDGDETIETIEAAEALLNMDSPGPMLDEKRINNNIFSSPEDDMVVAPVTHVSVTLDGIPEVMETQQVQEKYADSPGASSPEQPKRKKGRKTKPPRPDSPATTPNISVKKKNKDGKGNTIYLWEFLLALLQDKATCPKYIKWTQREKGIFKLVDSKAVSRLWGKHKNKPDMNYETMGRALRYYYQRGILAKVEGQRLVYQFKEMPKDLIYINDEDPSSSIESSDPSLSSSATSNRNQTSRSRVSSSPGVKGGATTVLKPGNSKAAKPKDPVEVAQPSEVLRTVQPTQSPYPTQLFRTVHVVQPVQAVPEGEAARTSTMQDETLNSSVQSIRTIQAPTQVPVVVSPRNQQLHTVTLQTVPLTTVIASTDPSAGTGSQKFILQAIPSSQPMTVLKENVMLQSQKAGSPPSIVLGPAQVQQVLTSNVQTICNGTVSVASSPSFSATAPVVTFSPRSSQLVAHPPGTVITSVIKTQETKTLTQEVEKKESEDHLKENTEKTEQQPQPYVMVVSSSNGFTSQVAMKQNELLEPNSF
Sequence of SPIB (Q01892 whole entry): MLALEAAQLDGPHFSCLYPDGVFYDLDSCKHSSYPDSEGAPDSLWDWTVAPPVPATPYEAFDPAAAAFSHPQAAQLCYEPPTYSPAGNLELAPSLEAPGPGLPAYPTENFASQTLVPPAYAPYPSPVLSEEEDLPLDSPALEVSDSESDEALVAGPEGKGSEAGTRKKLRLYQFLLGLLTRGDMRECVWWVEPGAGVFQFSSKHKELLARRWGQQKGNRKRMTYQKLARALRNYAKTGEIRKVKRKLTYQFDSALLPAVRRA

ATCCAT: the binding signal with FLI1 was 1.22 fold enrichment (6-mer frequency, TF over GST control); in the assay with ELK1 it was 1.17 fold enrichment (6-mer frequency, TF over GST control); with GABPA it was 1.16 fold enrichment (6-mer frequency, TF over GST control); with ERG, 1.11 fold enrichment (6-mer frequency, TF over GST control); with ELF1, 1.14 fold enrichment (6-mer frequency, TF over GST control); with EHF, 1.14 fold enrichment (6-mer frequency, TF over GST control). Moreover, the binding signal with SPI1 was 1.07 fold enrichment (6-mer frequency, TF over GST control); with SPIB it was 1.18 fold enrichment (6-mer frequency, TF over GST control); with ELK3, 1.2 fold enrichment (6-mer frequency, TF over GST control).
As to ATGCAT, the binding signal with FLI1 is 1.21 fold enrichment (6-mer frequency, TF over GST control); with ELK1, 1.21 fold enrichment (6-mer frequency, TF over GST control); with GABPA, 1.22 fold enrichment (6-mer frequency, TF over GST control); in the assay with ERG, 1.16 fold enrichment (6-mer frequency, TF over GST control); in the assay with ELF1, 1.16 fold enrichment (6-mer frequency, TF over GST control); with EHF, 1.22 fold enrichment (6-mer frequency, TF over GST control). For the same sequence, the binding signal with SPI1 was 1.18 fold enrichment (6-mer frequency, TF over GST control); with SPIB, 1.19 fold enrichment (6-mer frequency, TF over GST control); with ELK3, 1.29 fold enrichment (6-mer frequency, TF over GST control).
Take TCGATT: the binding signal in the assay with FLI1 was 1.12 fold enrichment (6-mer frequency, TF over GST control); in the assay with ELK1, 1.11 fold enrichment (6-mer frequency, TF over GST control); with GABPA, 1.13 fold enrichment (6-mer frequency, TF over GST control); with ERG, 1.12 fold enrichment (6-mer frequency, TF over GST control); with ELF1, 1.12 fold enrichment (6-mer frequency, TF over GST control); in the assay with EHF, 1.05 fold enrichment (6-mer frequency, TF over GST control). Also, the binding signal with SPI1 is 1.08 fold enrichment (6-mer frequency, TF over GST control); in the assay with SPIB it was 1.15 fold enrichment (6-mer frequency, TF over GST control); with ELK3 it was 1.06 fold enrichment (6-mer frequency, TF over GST control).
On to AATTGA, for which the binding signal in the assay with FLI1 was 1.18 fold enrichment (6-mer frequency, TF over GST control); with ELK1 it was 1.19 fold enrichment (6-mer frequency, TF over GST control); with GABPA it was 1.2 fold enrichment (6-mer frequency, TF over GST control); with ERG, 1.16 fold enrichment (6-mer frequency, TF over GST control); with ELF1, 1.15 fold enrichment (6-mer frequency, TF over GST control); with EHF it was 1.25 fold enrichment (6-mer frequency, TF over GST control). Also, the binding signal in the assay with SPI1 was 1.16 fold enrichment (6-mer frequency, TF over GST control); with SPIB it was 1.2 fold enrichment (6-mer frequency, TF over GST control); in the assay with ELK3, 1.27 fold enrichment (6-mer frequency, TF over GST control).
Consider GATGAT, for which the binding signal was 1.34 fold enrichment (6-mer frequency, TF over GST control) with FLI1; 1.37 fold enrichment (6-mer frequency, TF over GST control) with ELK1; 1.35 fold enrichment (6-mer frequency, TF over GST control) in the assay with GABPA; 1.33 fold enrichment (6-mer frequency, TF over GST control) with ERG; 1.32 fold enrichment (6-mer frequency, TF over GST control) in the assay with ELF1; 1.44 fold enrichment (6-mer frequency, TF over GST control) in the assay with EHF. The binding signal in the assay with SPI1 was 1.28 fold enrichment (6-mer frequency, TF over GST control); with SPIB, 1.33 fold enrichment (6-mer frequency, TF over GST control); in the assay with ELK3, 1.34 fold enrichment (6-mer frequency, TF over GST control).
Take CTCATG: the binding signal in the assay with FLI1 was 1.29 fold enrichment (6-mer frequency, TF over GST control); in the assay with ELK1, 1.29 fold enrichment (6-mer frequency, TF over GST control); in the assay with GABPA, 1.26 fold enrichment (6-mer frequency, TF over GST control); with ERG, 1.21 fold enrichment (6-mer frequency, TF over GST control); with ELF1, 1.32 fold enrichment (6-mer frequency, TF over GST control); with EHF it was 1.23 fold enrichment (6-mer frequency, TF over GST control). In addition, the binding signal was 1.27 fold enrichment (6-mer frequency, TF over GST control) with SPI1; 1.11 fold enrichment (6-mer frequency, TF over GST control) with SPIB; 1.26 fold enrichment (6-mer frequency, TF over GST control) in the assay with ELK3.
As to AAACCA, the binding signal with FLI1 is 1.13 fold enrichment (6-mer frequency, TF over GST control); in the assay with ELK1, 1.11 fold enrichment (6-mer frequency, TF over GST control); in the assay with GABPA, 1.14 fold enrichment (6-mer frequency, TF over GST control); with ERG, 1.19 fold enrichment (6-mer frequency, TF over GST control); with ELF1, 1.18 fold enrichment (6-mer frequency, TF over GST control); in the assay with EHF it was 1.17 fold enrichment (6-mer frequency, TF over GST control). Further, the binding signal with SPI1 was 1.07 fold enrichment (6-mer frequency, TF over GST control); with SPIB it was 1.16 fold enrichment (6-mer frequency, TF over GST control); with ELK3, 1.18 fold enrichment (6-mer frequency, TF over GST control).
Regarding AACCTG, the binding signal with FLI1 is 1.19 fold enrichment (6-mer frequency, TF over GST control); in the assay with ELK1, 1.2 fold enrichment (6-mer frequency, TF over GST control); in the assay with GABPA, 1.17 fold enrichment (6-mer frequency, TF over GST control); with ERG it was 1.09 fold enrichment (6-mer frequency, TF over GST control); with ELF1, 1.16 fold enrichment (6-mer frequency, TF over GST control); with EHF, 1.22 fold enrichment (6-mer frequency, TF over GST control). Further, the binding signal with SPI1 is 1.27 fold enrichment (6-mer frequency, TF over GST control); in the assay with SPIB it was 1.12 fold enrichment (6-mer frequency, TF over GST control); with ELK3, 1.21 fold enrichment (6-mer frequency, TF over GST control).
